# Assay results as given in PubChem BioAssay (Tox21).
# Inconclusive results are not listed. Activity calls are given as the source filed them. The call rests on the fitted dose curve; in most records, active means well fitted cell-killing curve with a large enough effect in the repeat runs; inconclusive means weak or mixed curves, or effect the other way; inactive means flat fitted curve, though single readings scatter.
# Test: cAMP Responsive Elements (CRE) small molecule antagonists, cell-based qHTS assay: qHTS cell viability counter screen (AID 2060913); further: nearly all actives have a fitted effect of over 40% in size
# Conditions: CRE-bla HEK293T viability, CellTiter-Glo luminescence, 5 h; series mostly up to 92.4 µM; viability change, negative = cytotoxic: at the top concentration
# Text: U.S. Tox21 Program National Center for Advancing Translational Sciences [NCATS] Division of Preclinical Innovation [DPI] U.S. Environmental Protection Agency [EPA] National Institutes of Environmental Health Sciences [NIEHS] National Toxicology Program [NTP] U.S. Food and Drug Administration [FDA] Tox21 Assay Overview: CREB (cyclic-AMP Responsive Element Binding Protein) is a cellular transcription factor. It binds to certain DNA sequences called cAMP Responsive Elements (CRE) and regulates the transcription of the genes. […] This cell line can be used to find agonists/antagonists of the cyclic AMP signaling pathway. The activation of the report gene under culture conditions can be detected by fluorescence intensity. This cell line has been used to screen the Tox21 10K compound library to identify agonists that induce oxidative stress. The cytotoxicity of the Tox21 compound library against the CRE-bla cell line was tested in parallel by measuring the cell viability using CellTiter-Glo assay (Promega, Madison, WI) in the same wells.
# Tox21 Assay Protocol Summary: CRE-bla Hek 293T cells were suspended in assay medium (DMEM containing 10% dialyzed FBS, 0.1 mM NEAA, 1 mM sodium pyruvate and 25 mM HEPES) and dispensed at 2,000 cells/4 uL /well into 1536-well black wall/clear bottom plates using a Multidrop Combi (ThermoFisher Scientific, Waltham, MA) dispenser. After the assay plates were incubated at 37 C/5% CO2 for 18 hrs, 23 nL of compounds dissolved in DMSO, positive controls or DMSO only was transferred to the assay plate by a pintool workstation (Kalypsys, San Diego, CA), followed by addition of 1 uL of 1.25uM NKH477 (0.25 uM as final concentration) in assay medium using a Flying Reagent Dispenser (Aurora Discovery, San Diego, CA). The plates were incubated at 37 C and 5% CO2 for 3 hrs. Then 1 uL of LiveBLAzer B/G FRET substrate (Invitrogen, Carlsbad, CA) was added to each well using Bioraptr Flying Reagent Dispenser (FRD, Aurora Discovery, San Diego, CA). The plates were incubated at room temperature for 2 h, then fluorescence intensities were measured using an Envision plate reader (PerkinElmer, Shelton, CT) at Excitation 405nm, Emission 460nm and 530nm. The % activity was determined from the ratio of 460nm/530nm. For cell viability readout that measures cytotoxicity, 4 uL /well of CellTiter-Glo reagent was added into the assay plates using Bioraptr FRD. After 30 min incubation at room temperature, the luminescence intensity in the assay plates was measured using a ViewLux (PerkinElmer, Shelton, CT) plate reader.
# On the % scale 0 is the no-effect control and ±100 the full control effect; potency means the concentration at half of the fitted maximal effect.
SMILES,"viability change, negative = cytotoxic",Potency
C[C@H]1C[C@H]2[C@@H]3CCC4=CC(=O)C=C[C@]4(C)[C@@]3(Cl)[C@@H](O)C[C@]2(C)[C@@]1(O)C(=O)CO,-6.66% [at 42.5 µM] (inactive),
Cc1ccc(C)cc1,0.233% (inactive),
CCOC(=O)C1=C[C@]2(CC)CCCN3CCc4c(n1c1ccccc41)[C@@H]32,-0.897% [at 42.5 µM] (inactive),
c1ccc(CCCc2ccccn2)cc1,0.169% (inactive),
Cc1cccc2nccnc12,-2.62% (inactive),
CCc1cccc(O)c1,,inactive
CC12CCC(CC1=O)C2(C)C (stereo not given),10.7% (inactive),
Cc1cc(C)nc(NS(=O)(=O)c2ccc(N)cc2)n1,,inactive
O=C(O)c1ccccc1Nc1cccc(C(F)(F)F)c1,,inactive
Nc1ncnc(Nc2ccccc2)n1,14.5% [at 42.5 µM] (inactive),
CCOC=C(C(=O)OCC)C(=O)OCC,6.22% (inactive),
CCCCOC(=O)COc1ccc(Cl)cc1Cl,,inactive
CCc1cnc(C(=O)O)c(C(=O)O)c1,2.9% (inactive),
Fc1ccc(C(c2ccc(F)cc2)N2CCN(C/C=C/c3ccccc3)CC2)cc1,-14.9% [at 42.5 µM] (inactive),
CC(O)Cn1cnc2c1c(=O)n(C)c(=O)n2C (stereo not given),1.17% [at 42.5 µM] (inactive),
C[C@@H](N)C(=O)O,5.43% [at 42.5 µM] (inactive),
CN[C@@H]1[C@H](O)[C@H](NC)[C@H]2O[C@@]3(O)C(=O)C[C@@H](C)O[C@H]3O[C@@H]2[C@H]1O,-1.32% [at 42.5 µM] (inactive),
CC(=O)O[C@H]1C[C@@H]2CC[C@@H]3[C@H](CC[C@@]4(C)[C@H]3C[C@H]([N+]3(C)CCCCC3)[C@@H]4OC(C)=O)[C@@]2(C)C[C@@H]1N1CCCCC1,18% [at 42.5 µM] (inactive),
CC(=O)CC(N)=O,-8.78% (inactive),
N#CCc1cccc(C(F)(F)F)c1,1.33% (inactive),

SMILES,"viability change, negative = cytotoxic",Potency
COC=O,-17.9% [at 8.39 µM] (inactive),
O=C(O)COCCN1CCN(C(c2ccccc2)c2ccc(Cl)cc2)CC1 (stereo not given),,inactive
NC(=O)NC1NC(=O)NC1=O (stereo not given),,inactive
NNC(=O)CCCCC(=O)NN,9.9% (inactive),
CCCC(=O)OC(=O)CCC,-0.4% (inactive),
CC(=O)N(CC(O)CN(C(C)=O)c1c(I)c(C(=O)NCC(O)CO)c(I)c(C(=O)NCC(O)CO)c1I)c1c(I)c(C(=O)NCC(O)CO)c(I)c(C(=O)NCC(O)CO)c1I (stereo not given),3.4% [at 42.5 µM] (inactive),
C[C@]12CC[C@H]3[C@@H](CCC4=CC(=O)CC[C@@]43C)[C@@H]1CC[C@@H]2C(=O)CO,,inactive
C=C(C)OC(C)=O,,inactive
C=C(C)C(=O)OCC(O)COc1ccc(C(C)(C)c2ccc(OCC(O)COC(=O)C(=C)C)cc2)cc1 (stereo not given),,61.1 µM (active)
CC(=O)c1c(C)c([N+](=O)[O-])c(C(C)(C)C)c([N+](=O)[O-])c1C,-7.78% (inactive),
N#Cc1ccc(C(c2ccc(C#N)cc2)n2cncn2)cc1,-5.95% [at 42.5 µM] (inactive),
CCNC(=O)C(C)OC(=O)Nc1ccccc1 (stereo not given),-8.01% (inactive),
CCc1cccc(C)c1N(C(=O)C(=O)O)C(C)COC (stereo not given),-0.724% (inactive),
CC(C(=O)O)c1ccc2c(c1)[nH]c1ccc(Cl)cc12 (stereo not given),-4.26% [at 42.5 µM] (inactive),
Nc1ccc(N)c(Cl)c1,,inactive
CC[N+](C)(CC)CC,9.58% (inactive),
CC/C=C\C/C=C\C/C=C\CCCCCCCC(=O)O,,inactive
CC(C)(C)CC(C)(C)c1ccc(Nc2ccc(C(C)(C)CC(C)(C)C)cc2)cc1,-5.06% [at 8.39 µM] (inactive),
CC(C(=O)O)c1ccc2c(c1)CC(=O)c1ccccc1S2 (stereo not given),9.93% [at 42.5 µM] (inactive),
Clc1cccnc1,14.6% (inactive),
